This is a sample that favours compounds with a hit; in the whole collection about 19% have one here.
IL1B secr inh – qHTS for Inhibitors of Inflammasome Signaling: IL-1-beta AlphaLISA Primary Screen; THP-1 LPS/ATP IL-1B secretion, AlphaLISA, 16 h; active compounds read low; activity change, % at 57.5 µM; 360,000 compounds, 4.7% hits; AID 743279, 2014; in the data active means activity change below about -50%; inconclusive means mostly about -30% to -49%
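THP-1 cells pretreated 1 hr with compounds (up to 57.5 uM final), then stimulated with LPS (250 ng/mL final) plus ATP (1.25 mM final); secreted IL-1B measured by AlphaLISA after 16 hr, decreased signal indicating inhibition.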
DT40 TDP1 no CPT – qHTS for Inhibitors of human tyrosyl-DNA phosphodiesterase 1 (TDP1): qHTS in cells in absence of CPT; DT40 Tdp1-/- hTDP1 cells, no CPT, ATP luminescence, 48 h; Potency, µM (doses to about 46.2 µM), for the others: top-dose activity change, negative = growth inhibition, usual class: inhibitors; 420,000 compounds, 15% hits; AID 686978, 2013; further: potency means the concentration at half of the fitted maximal effect; nearly all actives have a fitted effect of over 55% in size
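Growth of hTDP1-complemented DT40 Tdp1-knockout cells is measured by ATP luminescence after at least 48 hr compound exposure at 37 °C, with DMSO substituting for the 20 nM CPT used in the parallel screen.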
HT1080 IDH1KD tx – qHTS for induction of synthetic lethality in tumor cells producing 2HG: qHTS for the HT-1080-IDH1KD cell line | HT-1080 IDH1 knockdown viability, ATP luminescence, 48 h | Potency, µM (titrated, usually from 46.1 µM), without a hit: at the highest dose activity, negative = toxicity, usual class: cytotoxic | 360,000 compounds, 2% hits | AID 686971, 2013;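 further: potency means the concentration at half of the fitted maximal effect; 0% = DMSO wells and -100% = cell-free medium wells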
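Luminescent ATP read-out (CellTiter-Glo, 10 min at room temperature) after 48 h compound exposure at 37 °C gave viability of IDH1-knockdown HT-1080 cells. Activity was normalised to DMSO and cell-free wells, then fitted as concentration-response curves.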
HT1080-NT tox – qHTS for induction of synthetic lethality in tumor cells producing 2HG: qHTS for the HT-1080-NT fibrosarcoma cell line; HT-1080-NT fibrosarcoma viability, CellTiter-Glo ATP luminescence, 48 h; Potency, µM (series often up to 46.1 µM), inactives show top-dose activity, negative = less viability, actives largely listed as cytotoxic; 360,000 compounds, 1.6% hits; AID 686970, 2013;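 further: NT is the 2HG producing partner of a matched IDH1 knockdown line; potency means the concentration at half of the fitted maximal effect; 0% = DMSO-treated cells and -100% = media-only wells without cells; nearly all actives have a fitted effect of over 55% in size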
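Compounds were tested in concentration-response format on HT-1080-NT cells for 48 hours at 37 degrees C. Cell viability came from CellTiter-Glo luminescence; curves were classified by r2, response magnitude and activity.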
TDP1 cell CPT – qHTS for Inhibitors of human tyrosyl-DNA phosphodiesterase 1 (TDP1): qHTS in cells in presence of CPT; Potency, µM (top dose mostly 46.2 µM), for inactives: at the top dose activity change, negative = growth inhibition, hits mostly inhibitors; 420,000 compounds, 12% hits; AID 686979, 2013; chicken DT40 Tdp1-/-;hTDP1 cells + 20 nM CPT, ATP luminescence, 48 h; further: potency means the concentration at half of the fitted maximal effect; nearly all actives have a fitted effect of over 55% in size
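Cell growth measured by CellTiter-Glo luminescence after a minimum 48 h, 37 C compound exposure with 20 nM CPT in Tdp1-knockout DT40 cells stably expressing hTDP1, seeded 400/well; qHTS titration format.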
Numbers without * were called inactive; u = inconclusive; x = no result shown; [ ] = remark or other dose. Unless noted, the call rests on the fitted dose curve; in most records, active means well fitted curve in the direction sought with a large enough effect; inconclusive means small, poorly fitted or top-dose-only effect, or another doubt; inactive means no such curve, though single readings can be large; an effect the other way counts as inactive or inconclusive. Unless noted, on the % scale 0 is the no-effect control and ±100 the full control effect.

SMILES	IL1B secr inh	DT40 TDP1 no CPT	HT1080 IDH1KD tx	HT1080-NT tox	TDP1 cell CPT
COc1ccc(-c2c3c(=O)n(C)c(=O)n(C)c3c3c(-c4cccc(C)c4)nc4ccccc4n23)cc1	x	20.6µM*	x	x	u
Cc1cc(O)cc2c1O[C@](C)(CCC(=O)O)CC2	x	-2.4%	15.9%	16.4%	-3.2%
O=C(/C=C\c1ccc(-c2ccccc2)o1)c1ccccc1	-91.5*	u	-20.7%	-11.2%	u
Cc1ccc(CN2C(=O)C[C@@H](NC(=O)OCC3c4ccccc4-c4ccccc43)C/C=C\C2c2ccc(C)cc2)cc1 (stereo partly specified)	-64.8*	u	-7.9%	-1.8%	u
CCN1CCCC1CN(Cc1cc2ccc(C)cc2[nH]c1=O)C(=S)Nc1ccc(OC)cc1 (stereo unspecified)	-106.5*	5.17µM*	u	u	u
COC(=O)Cn1c(=NC(=O)CCS(=O)(=O)c2ccccc2)sc2c(OC)ccc(OC)c21	-1.2	u	20.5%	7.3%	20.6µM*
CN(C)C1=NCCN1CCC1CCCCC1	-2.5	u	1.1%	11.3%	11.6µM*
Cc1cccc(NS(=O)(=O)c2ccc3c(c2)[C@H]2C=CC[C@H]2[C@@H](c2ccc(F)cc2)N3)c1	x	10.3µM*	x	x	10.3µM*
COc1cc2nc(NCc3ccccc3Cl)n3nc(-c4cccnc4)nc3c2cc1OC	x	-16.1%	x	x	2.6%
COc1ccccc1Cc1c(-c2cccc(Cl)c2)nc2ccc(Br)cn12	17.4	20.6µM*	-5.2%	-2.0%	23.1µM*
Cc1cc([N+](=O)[O-])cnc1NC(C)c1ccccc1 (stereo unspecified)	8.1	-13.8%	-11.8%	-1.5%	-10.7%
NC(=S)N/N=C/c1ccc(-c2ccccc2)o1	-23.6	u	6.0%	-3.8%	u
Cc1cccc(NC(=O)C2CCCN(c3nnc(-n4c(C)ccc4C)s3)C2)c1C (stereo unspecified)	x	14.6µM*	x	x	14.6µM*
CC(C)c1ccc(NC(=S)NCc2cccs2)cc1	19.7	-8.0%	u	11.2µM*	-23.9%
O=S1(=O)CC(N2CCCCC2)CN1Cc1cn(Cc2ccc(F)cc2)nn1 (stereo unspecified)	-3.9	-10.4%	6.8%	16.7%	-0.4%
CNc1nc(C)nc(-n2nc(C)cc2C)n1	-1.3	-3.7%	-1.1%	-4.5%	-9.0%
COc1ccc(-c2cn(-c3ccc(OC)cc3)c3[n+]2-c2ccccc2CC3)cc1	-59.2*	0.206µM*	u	25.9µM*	0.259µM*
CN(C(=S)Nc1ccc(Oc2ccccc2)cc1)c1ccc(O)cc1	-73.4*	u	-12.6%	-6.0%	u
CCCCN(CCCC)CCNC(=O)CSCc1ccc(C)cc1	-8.7	20.6µM*	-10.4%	0.1%	25.9µM*
CC(=O)Nc1ccc(-c2ccnc3c2CC(C)(C(=O)NCc2ccc(N4CCN(C)CC4)cc2)O3)cc1 (stereo unspecified)	-19.6	u	-4.9%	-26.3%	-20.5%
CCN(CC)c1ccc(NC(=O)CSc2nc3ccccc3c(=O)n2-c2cc(S(=O)(=O)N(C)C)ccc2C)cc1	-2.5	u	-1.0%	-5.2%	-24.1%
C#Cc1ccc([C@H]2C=C(C(=O)N3CCN(Cc4ccccc4)CC3)O[C@@H](OCc3ccc(CO)cc3)C2)cc1	-23.3	18.4µM*	-7.4%	u	16.4µM*
COc1ccc(CCN(C)C(=O)CSc2nc3ccccc3c(=O)n2CC2CCCO2)cc1OC (stereo unspecified)	-4.6	u	-8.8%	-2.1%	u
CC1CCN(c2nc3ccc(C(=O)NCc4ccccc4Cl)cc3s2)CC1	x	20.6µM*	x	x	u
O=C(CCc1ccccc1)N=C1SC2CS(=O)(=O)CC2N1c1cccc(F)c1 (stereo unspecified)	-22.3	8.3%	-2.2%	-10.3%	-3.2%
SMILES	IL1B secr inh	DT40 TDP1 no CPT	HT1080 IDH1KD tx	HT1080-NT tox	TDP1 cell CPT
O=C(CN1CCOCC1)Nc1nc(-c2ccc3c(c2)CCN3S(=O)(=O)c2ccccc2)cs1	-20.7	u	-15.5%	-27.0%	u
O=c1[nH]c(C2CCN(S(=O)(=O)c3ccc(S(=O)(=O)NC4CC4)cc3)CC2)nc2c1nnn2Cc1cccc(F)c1	u	u	-26.9%	u	16.4µM*
Cc1ccc(OCCSc2nnc(-c3cccs3)o2)cc1Cl	x	-4.4%	x	x	-8.4%
O=C(NCc1cccnc1)c1ccc(NC(=O)c2ccc(Br)cc2)cc1	53.3	14.6µM*	5.8µM*	11.6µM*	9.2µM*
CCCCSc1nc2c([nH]1)c(=S)n(C)c(=O)n2C	13.3	1.16µM*	9.4%	1.7%	1.3µM*
CCC(C)C(=O)N1c2ccccc2C(=C2SC(C(=O)OC)=C(C(=O)OC)S2)C(=S)C1(C)C (stereo unspecified)	-59.1*	12.6µM*	u	u	11.2µM*
C[C@H](NC(=O)C1CCN(S(=O)(=O)c2ccccc2)CC1)C(=O)NCc1ccncc1	-4.4	0.1%	9.8%	-0.2%	-9.9%
CCC(NC(=O)Nc1cc(OC)ccc1OC)c1c(-n2cccc2)sc2c1CCN(CC)C2 (stereo unspecified)	x	23.1µM*	x	x	u
Nc1ccc(S(=O)(=O)N2CCCC2C(=O)O)cc1 (stereo unspecified)	0.0	-2.8%	-2.0%	0.0%	-2.3%
CCOC(=O)N1CCC(NC(=O)c2ccc3c(c2)N(Cc2ccc(F)cc2)CCS3)CC1	-8.3	23.1µM*	-14.8%	-24.9%	23.1µM*
Cc1ccc(N2CCN(C(=O)c3cnn(-c4ccc(C)c(C)c4)c3C3CCNCC3)CC2)c(C)c1	x	6.51µM*	x	x	6.51µM*
O=C(C1CCCN(S(=O)(=O)c2cccc3nsnc23)C1)N1CCN(c2ccccc2F)CC1 (stereo unspecified)	x	14.6µM*	x	x	18.4µM*
N#Cc1ccc(-c2ccc(OCC(=O)NCCc3ccccc3)cc2)cc1	6.0	11.6µM*	0.9%	3.2%	u
COc1ccc(C(=O)NNC(=S)NC(=O)c2ccc(Cl)cc2)cc1	68.3	23.1µM*	u	u	u
Cc1ccc(NC2=CC(c3ccccc3F)N(c3ccc(C)cc3)C2=O)cc1 (stereo unspecified)	x	u	x	x	-29.3%
CCOC(=O)C1=CNS(=O)(=O)NC1c1ccc(C(F)(F)F)cc1 (stereo unspecified)	43.7	-5.3%	9.0%	10.3%	0.5%
O=C(OCc1cc(=O)oc2cc(O)ccc12)c1cc(S(=O)(=O)N2CCOCC2)ccc1F	-102.7*	-22.6%	-6.8%	-22.6%	-14.1%

Compound activity deposited in PubChem by National Center for Advancing Translational Sciences (NCATS).
